Reference: PubChem BioAssay (NCI)
About 79,000 compounds went through this panel and 15% of them were active in at least one assay; those are over-represented in the sample as a whole. Unmarked numbers belong to inactive results. Active and inactive are the calls of the source. Cut-off read from the data, not from the text of the source: active = growth inhibition above about 70%; inactive = the rest.

What was measured:
[1] = NCI Yeast Anticancer Drug Screen. Data for the rad50 strain (AID 155);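 note: 0% = growth of vehicle-only cultures of the same strain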; conditions: S. cerevisiae rad50 strain growth inhibition, hits give high values
Procedure, shortened: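 Cells are treated with compound, grown, and their growth is then scored against vehicle-only cultures of the same repair-deficient yeast strain.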

[2] = NCI Yeast Anticancer Drug Screen. Data for the mec2-1 strain (AID 157); conditions: S. cerevisiae mec2-1 strain, hits give high values
Procedure, shortened: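 Each compound was tested on mec2-1 yeast, a strain altered in DNA damage repair or cell cycle control. Growth inhibition is reported relative to vehicle.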

[3] = NCI Yeast Anticancer Drug Screen. Data for the sgs1 mgt1 strain (AID 161);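 note: 0% = growth of cultures given vehicle only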; conditions: S. cerevisiae sgs1 mgt1 strain, hits give high values
Procedure, shortened: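 Mutant yeast exposed to compound; growth scored against vehicle-only wells.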

[4] = NCI Yeast Anticancer Drug Screen. Data for the cln2 rad14 strain (AID 165);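 note: 0% = growth equal to vehicle treated cultures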; conditions: S. cerevisiae cln2 rad14 strain, hits give high values
Procedure, shortened: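 Test compounds were added to cln2 rad14 yeast cultures; inhibition of growth was then determined by comparison with vehicle treatment.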

[5] = NCI Yeast Anticancer Drug Screen. Data for the bub3 strain (AID 167); conditions: S. cerevisiae bub3 mutant strain, hits give high values
Procedure, shortened: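 Part of a panel of yeast mutants defective in DNA damage repair or cell cycle regulation. Each strain is grown with compound, and inhibition is calculated relative to solvent-treated cultures.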

[6] = NCI Yeast Anticancer Drug Screen. Data for the mlh1 rad18 strain (AID 175); conditions: S. cerevisiae mlh1 rad18 strain growth inhibition, hits give high values
Procedure, shortened: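 Inhibition values reflect reduced growth of mutant yeast versus vehicle-treated controls following compound exposure; the mutations affect DNA damage repair.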

[7] = at 5.0 µM (retest, dose inferred, filed as 0.5)
[8] = at 50.0 µM (retest, dose inferred, filed as 5.0)

SMILES | growth inhibition [1, 7] | growth inhibition [1, 8] | growth inhibition ([1]; at 50.0 µM) | growth inhibition [2, 7] | growth inhibition [2, 8] | growth inhibition ([2]; at 50.0 µM) | growth inhibition [3, 7] | growth inhibition [3, 8] | growth inhibition ([3]; at 50.0 µM) | growth inhibition [4, 7] [%] | growth inhibition [4, 8] | growth inhibition ([4]; at 50.0 µM) | growth inhibition [5, 7] | growth inhibition [5, 8] | growth inhibition ([5]; at 50.0 µM) | growth inhibition [6, 7] | growth inhibition [6, 8] | growth inhibition ([6]; at 50.0 µM)
COc1ccc(N=C2C(=S)N(c3ccc(OC)cc3)/C(=N/S(=O)(=O)c3ccccc3)N2c2ccccc2)cc1 | 10% | 18% | 8.6% | 9% | 23% | -4.1% | -23% | 0% | 5.7% | -11 | 3% | 11.2% | -13% | 11% | 1.65% | 14% | 16% | 14%
CCCCCCCCCc1ccc(O)c(Cl)c1 | -28% | 94% (active) | 99.7% (active) | -3% | 90% (active) | 99.8% (active) | -2% | 99% (active) | 99.2% (active) | -12 | 97% (active) | 99.5% (active) | -1% | 86% (active) | 99.4% (active) | -9% | 99% (active) | 99.5% (active)
Clc1ccc(SCCN2CCN(CCSc3ccc(Cl)cc3)CC2)cc1 | 76% (active) | 98% (active) | 83.2% (active) | 79% (active) | 99% (active) | 77.9% (active) | 92% (active) | 99% (active) | 94.2% (active) | 54 | 98% (active) | 86.9% (active) | 85% (active) | 99% (active) | 92.1% (active) | 88% (active) | 99% (active) | 96.6% (active)
ON(C(=Nc1ccc(Cl)cc1)c1ccccc1)c1ccccc1 | -10% | 98% (active) | 98% (active) | 7% | 99% (active) | 99.2% (active) | -5% | 99% (active) | 99% (active) | -11 | 98% (active) | 99.2% (active) | 7% | 98% (active) | 98.8% (active) | 9% | 99% (active) | 99% (active)
CC1Cc2cc(O)c(O)cc2-c2cc(O)c(O)cc2CC1C (stereo not given) | -6% | 86% (active) | 72.1% (active) | -11% | 89% (active) | 83.8% (active) | -9% | 75% (active) | 80.7% (active) | 7 | 85% (active) | 83.4% (active) | -30% | 93% (active) | 79.4% (active) | -8% | 93% (active) | 83.7% (active)
O=c1cc(-c2cccc(OCc3ccccc3)c2)[nH]c2cc3c(cc12)OCO3 | 19% | 6% | 21.3% | 16% | 12% | -21.4% | 21% | 16% | 17.1% | 0 | 11% | 5.75% | 14% | 6% | 19.9% | 22% | 10% | -51.5%
S=C(NCc1ccccc1)N/N=C/c1ccccn1 | -22% | 65% | 20.6% | 9% | 57% | 17.4% | -9% | 60% | 49.8% | 23 | 83% (active) | 62% | -22% | 72% (active) | 63.9% | 0% | 51% | 42.7%
Cc1[nH]c2ccccc2c1/C=C1/CCCCCCC1=O | -1% | 45% | 93.8% (active) | -20% | 34% | 93.6% (active) | -11% | 66% | 96.5% (active) | 3 | 24% | 91.6% (active) | -2% | 41% | 93.5% (active) | -7% | 72% (active) | 97.3% (active)
COc1ccc(C2COc3c(ccc(O)c3O)C2)cc1OC (stereo not given) | -14% | 28% | 25.2% | 1% | 55% | 43.6% | -3% | 66% | 40.1% | 0 | 41% | 55.7% | 0% | 26% | 32.9% | 0% | 74% (active) | 40.2%
O=C(CC(O)c1ccccc1)Sc1ccccc1 (stereo not given) | -1% | 13% | 72% (active) | -2% | 8% | 50% | 1% | 42% | 63.1% | -2 | -7% | -9.2% | -6% | 4% | 80% (active) | -8% | 20% | 74% (active)
